35 molecules from PubChem BioAssay (NCI) can be followed below.

About 83,000 compounds went through this panel and 20% of them were active in at least one assay; those are over-represented in the sample as a whole.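 Growth was measured after 48 h exposure to one concentration of compound in 96-well plates. Values under 10 count as active.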 Values without a mark were called inactive. Active and inactive are the calls of the source.

Holding throughout (assay): NCI-60 one-dose screen, 48 h (100 = growth as untreated, 0 = no growth, -100 = all killed)
Holding throughout (conditions): 10 µM unless noted

The test system of test [1] is T-47D breast.
Test [2] concerns BT-549 breast.
Test [3] relates to MDA-MB-435 melanoma.
Test [4] deals with SW-620 colon.
Test [5] relates to HCC-2998 colon.
The test system of test [6] is KM12 colon.
In test [7] the test system is HCT-116 colon.
Test [8] has as its system MCF7 breast.

For `CCN1CCN(C(=O)[C@@]2(C)CC[C@]3(C)CC[C@]4(C)C(=CC(=O)[C@@H]5[C@@]6(C)CC[C@H](OC7C[C@@H](O)[C@@H](O)C(C)O7)C(C)(C)[C@@H]6CC[C@]54C)[C@@H]3C2)CC1` (stereo partly specified), the growth in test [1] was 82.6%; in test [2] it was 87.1%; in test [3], 20.4%; in test [4], 36.7%; in test [5], 37.7%; in test [6], 30.8%.
As to `COc1cccc(-c2nn(-c3ccccc3)cc2-c2ccnc(NCCCNS(=O)(=O)c3ccc(Br)cc3)c2)c1`, the growth is 18.5% in test [1]; 73% in test [2]; 54.3% in test [3]; 69.7% in test [4]; 46% in test [5]; 44.1% in test [6].
Regarding `Nc1nc(N)c2nc3c(nc2n1)CCCCCCCCCC3`, the growth in test [1] was 82.1%; in test [2], 74.5%; in test [4], 34.3%; in test [7], 21.4%; in test [5] it was 39.2%; in test [6], 61.4%.
Regarding `O=C(N/N=C\c1c(O)ccc2ccccc12)C1CC1`, the growth was 53.6% in test [1]; 64.9% in test [3]; 51.7% in test [4]; 31.1% in test [8]; 13.1% in test [7]; 101% in test [5]. Further, the growth in test [6] is 51.6%.
On to `CC(C)(C)CC(C)(C)c1ccc(OCCOCC[N+](C)(C)CC(=O)[O-])cc1`, for which the growth in test [1] is 103%; in test [2] it was 125%; in test [4] it was 101%; in test [8] it was 105%; in test [7] it was 107%; in test [5] it was 108%. The growth in test [6] is 112%.
With `CC1c2ccccc2N(S(=O)(=O)c2ccccc2)C1C` (stereo unspecified), the growth in test [1] is 102%; in test [3] it was 6.95% (active); in test [4], 72.7%; in test [8], 78.5%; in test [7], 86.2%; in test [5], 101%. Also, the growth in test [6] is 60%.
As for `CCCC(=O)N1CCCCC1CC` (stereo unspecified), the growth in test [1] was 110%; in test [2], 100%; in test [4], 93.8%; in test [8], 103%; in test [7], 116%; in test [5], 115%. Further, in test [6], the growth is 108%.
For the molecule `NC(=O)[C@@H]1CC2CCC1C2` (stereo partly specified), the growth is 113% in test [1]; 94.2% in test [2]; 94% in test [4]; 103% in test [8]; 101% in test [7]; 121% in test [5]. Also, the growth in test [6] is 102%.
For the molecule `C=C(C)[C@@H]1CC[C@]2(C)CC[C@]3(C)[C@H](CC[C@@H]4[C@@]5(C)CCCNC(C)(C)[C@@H]5CC[C@]43C)[C@@H]12`, the growth in test [1] was 76%; in test [2], 101%; in test [3], 84.6%; in test [4], 2.47% (active); in test [5], 66%; in test [6], 66.8%.
As for `Nc1c(Cl)cc(N=Nc2ccccc2)cc1Cl`, the growth in test [1] was 49.6%; in test [3] it was 105%; in test [4], 88.8%; in test [8] it was 19.7%; in test [7], 67.4%; in test [5], 87.1%. The growth in test [6] was 85.7%.
Take `O=C1C=Cc2ncccc2C1=O`: the growth is 66.6% in test [1]; 95.5% in test [2]; 58.2% in test [3]; 12.5% in test [8]; 27.1% in test [7]; 110% in test [5]. The growth in test [6] is 104%.
For the molecule `O=C(O)c1cccc2c1Cc1cc([N+](=O)[O-])ccc1-2`, the growth is 106% in test [1]; 108% in test [3]; 103% in test [4]; 102% in test [8]; 97.5% in test [7]; 101% in test [5]. The growth in test [6] is 109%.
For the molecule `C[N+](C)(CCCCCC[N+](C)(C)C1c2ccccc2-c2ccccc21)C1c2ccccc2-c2ccccc21`, the growth in test [1] was 108%; in test [2], 117%; in test [4] it was 106%; in test [8], 103%; in test [7] it was 101%; in test [5], 110%. For the same molecule, the growth in test [6] is 111%.
For the molecule `c1ccc(C2Cc3ccccc3C2=NC2CCCCC2)cc1` (stereo unspecified), the growth in test [1] was 93.5%; in test [2] it was 88.3%; in test [4], 119%; in test [8] it was 86.1%; in test [7] it was 96.9%; in test [5], 108%. The growth in test [6] was 112%.
Consider `COC1=C(Br)C(=O)C(OC)=C(Br)C1=O`, for which the growth in test [1] is 106%; in test [2] it was 95.9%; in test [3] it was 105%; in test [8], 83%; in test [7], 90.1%.
`OCC12CCCC(CO)(COC1)C2O` (stereo unspecified): the growth in test [1] is 101%; in test [2], 105%; in test [4], 97.1%; in test [8], 106%; in test [7], 100%; in test [5], 100%. Further, the growth in test [6] is 107%.
For `COc1cc(-c2cc3cc(O)ccc3oc2=O)cc(OC)c1OC`, the growth in test [1] is 75.7%; in test [2], 106%; in test [3], 90.7%; in test [4], 108%; in test [5], 116%; in test [6], 93.2%.
Take `COc1ccc(/C=C/C(=O)c2ccc([N+](=O)[O-])cc2)cc1`: the growth in test [1] is 98%; in test [3], 106%; in test [4], 111%; in test [8] it was 96%; in test [7], 99.2%; in test [5] it was 105%. For the same molecule, in test [6], the growth was 98.6%.
In the case of `Cc1cc(C)nc(NC(N)=NCCc2ccccc2)n1`, the growth is 36.1% in test [1]; -7.44% (active) in test [3]; 32.2% in test [4]; 27.9% in test [7]; 94.5% in test [5]; 22.5% in test [6].
On to `O=C(O)c1cccc2c1C(=O)N(c1ccc3c(c1)Cc1ccccc1-3)C2=O`, for which the growth in test [1] was 106%; in test [3], 111%; in test [4], 105%; in test [8], 93.9%; in test [7], 112%; in test [5], 102%. Further, the growth in test [6] was 109%.
Take `O=[N+]([O-])c1cccc(/C=N\Nc2ccccc2)c1`: the growth in test [1] was 55.8%; in test [3], 53.8%; in test [4] it was 71.3%; in test [8], 64.5%; in test [7], 58.3%; in test [5] it was 83.8%.
For the molecule `O=C(NC1=CC(=O)c2ccccc2C1=O)c1ccccc1`, the growth in test [1] is -45.6% (active); in test [3], 2.96% (active); in test [4] it was -56.2% (active); in test [8] it was 14.3%; in test [7], -69% (active); in test [5], 32.3%. Moreover, the growth in test [6] is 11.2%.
Take `C=C(C)[C@@H]1CC[C@]2(c3nnc(-c4ccncc4)o3)CC[C@]3(C)[C@H](CC[C@@H]4[C@@]5(C)CCC(=O)NC(C)(C)[C@@H]5CC[C@]43C)[C@@H]12`: the growth in test [2] is 89.8%; in test [3], 101%; in test [4], 103%; in test [8] it was 92.9%; in test [7] it was 88.8%; in test [5] it was 103%.
Take `COCCNC1=C(Cl)C(=O)c2ccccc2C1=O`: the growth was 98.8% in test [1]; 98.2% in test [2]; 24.5% in test [3]; 81.3% in test [8]; 86.8% in test [7]; 95% in test [5]. Moreover, in test [6], the growth is 83.3%.
In the case of `O=[N+]([O-])c1ccc(/C=N\Nc2ccccc2)cc1`, the growth in test [1] was 72.2%; in test [3], 68.9%; in test [4], 79.9%; in test [8] it was 75.1%; in test [7], 66.3%; in test [5] it was 96.6%. Further, the growth in test [6] is 36.1%.
For `CCN1CCN(C(=O)[C@]23CCC(C)(C)C[C@H]2C2=CC[C@@H]4[C@@]5(C)CC/C(=N/O)C(C)(C)[C@@H]5CC[C@@]4(C)[C@]2(C)CC3)CC1`, the growth in test [2] is 87.2%; in test [3], 66.1%; in test [4], 22.4%; in test [8], 37.5%; in test [7], 19%; in test [5], 90.4%.
`O=C(c1ccccc1)C(CN1CCOCC1)c1ccccc1` (stereo unspecified): the growth was 64.3% in test [1]; 30.2% in test [2]; -45.2% (active) in test [4]; 1.11% (active) in test [8]; 3.3% (active) in test [7]; 54.4% in test [5].
`Oc1ccccc1/C=N\NC(=S)Nc1ccc(F)cc1`: the growth in test [1] was 42%; in test [3], 21.8%; in test [4], 41.5%; in test [8], 16.9%; in test [7], 25.8%; in test [5], 39.7%. Moreover, in test [6], the growth is 23.2%.
As for `Brc1ccc(Cn2nnnc2-c2ccn(-c3ccccc3)n2)cc1`, the growth in test [1] is 57.7%; in test [2], 76.8%; in test [3], 85%; in test [8] it was 77.7%; in test [7], 49.4%; in test [5] it was 80.1%. For the same molecule, in test [6], the growth is 80.6%.
As to `O=C1C=C(C(O)c2ccc(O)cc2)C(=O)c2ccccc21` (stereo unspecified), the growth was 80.2% in test [1]; 88.1% in test [2]; 97.4% in test [4]; 94.1% in test [8]; 96.1% in test [7]; 97% in test [5]. For the same molecule, the growth in test [6] was 107%.
`O=C(CI)Nc1ccc(O)c2ccccc12`: the growth in test [1] was -52% (active); in test [2], 44.1%; in test [4] it was -68.9% (active); in test [8], 0.823% (active); in test [7], -59.5% (active); in test [5] it was 82.4%. Also, the growth in test [6] was 64.8%.
`[B-][N+](CC)(CC)c1ccccc1`: the growth in test [1] was 102%; in test [2], 99.3%; in test [4], 109%; in test [7] it was 100%; in test [5] it was 105%; in test [6], 105%.
Turning to `Cc1nn(-c2ccc(Cl)cc2)c(=O)n1CCn1cnc2ccccc21`, the growth was 90.8% in test [1]; 97.5% in test [2]; 100% in test [3]; 95.5% in test [8]; 97.5% in test [7]; 104% in test [5].
For `CN(C)c1ccc(N)c2ccccc12`, the growth was 80.2% in test [1]; 80.4% in test [2]; -91.3% (active) in test [3]; -70.1% (active) in test [8]; 6.65% (active) in test [7]; 50.2% in test [5]. In addition, the growth in test [6] was 62.7%.
With `COc1c(N)c2c(c([N+](=O)[O-])c1OC)C(=O)OC2`, the growth in test [1] was 101%; in test [3] it was 106%; in test [4] it was 106%; in test [8], 100%; in test [7] it was 102%; in test [5], 105%. In test [6], the growth was 107%.
